Each structure is given as a SMILES string. Inconclusive results are not listed.
% is set by controls: 0 for no effect and ±100 for the full control effect.

A short description of the assay: qHTS assay for small molecule antagonists of retinoid X receptor alpha signaling (AID 588546).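 Note: cells stimulated with 9-cis-retinoic acid as agonist.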 The settings on record: HEK293T RXRa-UAS-bla, beta-lactamase ratio, antagonist mode; measured here: W530 green channel, cytotoxicity proxy. The gist of the method:
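Beta-lactamase reporter inhibition, read as CCF4 fluorescence ratio (ex 405, em 460/530 nm) after 2 h at RT. HEK293T UAS-bla cells, 2500/well, were stimulated with 9-cis-RA at 500 or 100 nM final alongside test compound for 18 h at 37 C.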
For orientation: Quantitative high-throughput screening tests each substance at several concentrations.
Consider `O=S(=O)(c1ccc(O)cc1)c1ccc(O)cc1`, for which the max response is -5.39%.
For the molecule `COc1ccc(O)c(C(C)(C)C)c1`, the max response was -10.9%.
Take `O=[N+]([O-])c1ccc(Oc2ccc(C(F)(F)F)cc2[N+](=O)[O-])cc1`: the max response was -9.24%.
`Cc1ccccc1C(=O)Nc1cccc(OC(C)C)c1`: the max response is -1.03%.
For the molecule `CN(C)P(=O)(N(C)C)N(C)C`, the max response is -10.5%.
Next, `CCOc1ccc(C(C)(C)COCc2cccc(Oc3ccccc3)c2)cc1`: -7.02%; `O=c1[nH]c2ccccc2c(=O)o1`: -14.4%; `COc1ccc(C(O)(c2cncnc2)C2CC2)cc1` (configuration not stated): 8.99%.
With `CN(C)c1nc(=O)n(C2CCCCC2)c(=O)n1C`, the max response was -2.46%.
In the case of `C=CC1(C)OC(=O)N(c2cc(Cl)cc(Cl)c2)C1=O` (configuration not stated) it was -0.794%; in that of `COC(=O)c1ccccc1CS(=O)(=O)NC(=O)Nc1nc(OC)cc(OC)n1`, 1.62%; in that of `CCC[CH2][Sn]([CH2]CCC)([O]C(C)=O)[O]C(C)=O`, 2.17%.
In the case of `O=P(O)(O)CCCl` it was -6.38%; in that of `CCCCN(CC)C(=O)SCCC`, -6.82%; in that of `NS(=O)(=O)C(F)(F)C(F)(F)C(F)(F)C(F)(F)C(F)(F)C(F)(F)C(F)(F)C(F)(F)F`, -4.16%.
In the case of `CCOP(=O)(NC(C)C)Oc1ccc(S(C)=O)c(C)c1` (configuration not stated) it was -12.4%; in that of `COP(=S)(OC)Oc1nc(Cl)c(Cl)cc1Cl`, 2.88%.
As to `CCOP(=O)(O)C(N)=O`, the max response is -9.11%.
Take `COC(=O)c1ccccc1S(=O)(=O)NC(=O)N(C)c1nc(C)nc(OC)n1`: the max response is -8.58%.
In the case of `Clc1ccc(C(Cl)(Cl)Cl)cc1` it was -19.4%.
`CCOC1Oc2ccc(OS(C)(=O)=O)cc2C1(C)C` (configuration not stated): the max response was -7.46%.
In the case of `COCc1cnc(C2=NC(C)(C(C)C)C(=O)N2)c(C(=O)O)c1` (configuration not stated) it was -13.7%.

For the origin of these results see PubChem BioAssay (NCATS).
